Assay [1] concerns the target Lysosomal acid glucosylceramidase (Homo sapiens) (UniProt P04062). Kind of assay: Glucocerebrosidase-p2 (AID 348; in the data active = potency below about 10 µM; also: potency is read from the fitted curve at half-maximal effect). The note with it: purified GBA, blue fluorogenic substrate, 40 min. The procedure, abridged:
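Compounds titrated from 0.6 nM upwards against 0.2 nM enzyme in pH 5.9 citric acid/KH2PO4, taurocholate, tween-20; blue fluorogenic substrate 80 uM, 40 min room temperature, stopped and read Ex 365/Em 440 for AC50.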

Assay [2] is described as follows: AP1 Signaling Pathway (AID 357).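 Also: ME-180 reporter cells stimulated with EGF at its EC50 level; % is scaled to controls: 0 for no effect and ±100 for the full control effect.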 To be noted: ME-180 AP-1-bla reporter, EGF-induced, beta-lactamase ratio, 5 h; at 7.69 µM (top of the series) unless noted. Summed up: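 In this screen, ME-180 cells in Opti-MEM with 0.5% dialyzed FBS received EC50 EGF and compound titrations for 5 h. AP-1 reporter beta-lactamase was detected via CCF4 ratio, giving AC50 for positive and negative modulators.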

A short description of assay [3]: NFAT Signaling Pathway (AID 444).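 Also: carbachol stimulus at about its EC50 of 1 µM final; % is scaled to controls: 0 for no effect and ±100 for the full control effect.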 To be noted: Jurkat NFAT-bla M1, carbachol, beta-lactamase ratio, 5 h; at 7.69 µM (top of the series) unless noted. The procedure, abridged: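 Jurkat cells carrying an NFAT-driven β-lactamase reporter and co-transfected muscarinic M1 receptor were treated with compound plus carbachol (1 uM final, an EC50 level) for 5 h at 37 °C. CCF4 loading followed for 1 h at RT; 460/530 nm ratio gave %activity.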

The target in assay [4] is Glucocorticoid receptor (Homo sapiens) (UniProt P04150). The experiment in a line: GR-GFP Redistribution (AID 450;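 active = compounds whose dose series gives a full or clear partial fitted curve of increased nuclear translocation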; also: potency is read from the fitted curve at half-maximal effect). To be noted: U2OS GR-GFP nuclear translocation, laser cytometry, 2 h.
Glucocorticoid receptor (Homo sapiens), sequence (P04150 whole entry, looked up, the tested form may be a part): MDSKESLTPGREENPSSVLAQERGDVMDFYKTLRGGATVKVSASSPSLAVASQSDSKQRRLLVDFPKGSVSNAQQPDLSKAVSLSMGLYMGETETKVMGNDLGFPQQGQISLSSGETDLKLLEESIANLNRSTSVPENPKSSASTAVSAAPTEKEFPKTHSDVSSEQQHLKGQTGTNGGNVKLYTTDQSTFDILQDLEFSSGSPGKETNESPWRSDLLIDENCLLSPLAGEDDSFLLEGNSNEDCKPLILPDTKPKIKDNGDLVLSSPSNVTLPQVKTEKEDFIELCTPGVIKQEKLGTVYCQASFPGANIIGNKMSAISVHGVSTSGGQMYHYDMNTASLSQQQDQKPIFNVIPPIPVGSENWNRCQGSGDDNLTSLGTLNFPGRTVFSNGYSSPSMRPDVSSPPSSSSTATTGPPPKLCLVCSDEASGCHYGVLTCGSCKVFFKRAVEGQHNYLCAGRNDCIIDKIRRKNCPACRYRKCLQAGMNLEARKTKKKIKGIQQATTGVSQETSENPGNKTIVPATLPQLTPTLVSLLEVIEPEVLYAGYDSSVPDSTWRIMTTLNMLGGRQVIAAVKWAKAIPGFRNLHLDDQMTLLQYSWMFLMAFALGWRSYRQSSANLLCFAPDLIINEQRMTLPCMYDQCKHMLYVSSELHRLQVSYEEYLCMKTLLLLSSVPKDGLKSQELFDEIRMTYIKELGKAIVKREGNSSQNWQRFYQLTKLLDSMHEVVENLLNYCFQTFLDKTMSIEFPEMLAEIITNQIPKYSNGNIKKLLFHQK
Assay [5] has the same target. Kind of assay: GR-EFC Redistribution (AID 451; calls by dose curve; also: potency is read from the fitted curve at half-maximal effect). The note with it: CHO-K1 GR-EFC translocation, beta-gal luminescence, 2 h. Summed up: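 CHO-K1 cells stably expressing nuclear-localized β-gal enzyme acceptor and GR fused C-terminally to the enzyme donor fragment; ligand-driven nuclear translocation restores β-gal by complementation. Compounds titrated up to 46 uM final, 2 h at 37 °C; luminescence read.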

Assay [6] concerns the target Mitogen-activated protein kinase 10 (Mus musculus) (UniProt Q61831). Kind of assay: JNK3 AlphaScreen Assay (AID 530).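 Also: kinase came from lysate of stimulated human HepG2 cells; signal reports phosphorylation of biotinylated GST-cJun 1-79 at Ser73 with 10 µM ATP; % is scaled to controls: 0 for no effect and ±100 for the full control effect.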 To be noted: JNK3 lysate, c-Jun phosphorylation; series mostly up to 11.4 µM. The procedure, abridged:
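Inhibitors reduce antibody binding to phosphorylated biotin-cJun, lowering AlphaScreen luminescence. Lysates from HepG2 cells pre-activated by IL-1beta plus TNF-alpha supplied JNK3; compounds were titrated.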
Background: Alpha assays give light when donor and acceptor beads are brought close together.

Assay [7] concerns the target 3',5'-cyclic-AMP phosphodiesterase 4B (Homo sapiens) (UniProt Q07343). Kind of assay: qHTS Assay for Inhibitors of PDE-IV (AID 607; active = well fitted activation curve with a large enough effect in the main read-out, with a control signal flat, not every such curve was filed as active; also: % of control where 0% means no effect). The note with it: HEK293 ACTOne CNG channel cells, membrane potential fluorescence; series mostly up to 22.9 µM. Summed up: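 HEK293 ACTOne cells with CNG channel (1000/well), endogenous PDE4; membrane potential dye, compounds up to 22.9 uM final. Fluorescence Ex 535/Em 590; RO 20-1724 (100 uM final) as reference.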

The target in assay [8] is Cytochrome P450 2C9 (Homo sapiens) (UniProt P11712). Kind of assay: qHTS Assay for Inhibitors and Substrates of Cytochrome P450 2C9 (AID 883; active = well fitted inhibition curve with a large enough effect; also: nearly all actives have a fitted effect of over 60% in size; also: potency is read from the fitted curve at half-maximal effect). The note with it: recombinant CYP2C9, luciferin-H luminescence, 60 min; series mostly up to 11.4 µM. Summed up:
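CYP2C9 deoxyluciferin hydroxylation, 37C, 60 min with NADPH regeneration; 10nM enzyme, 100uM Luciferin-H (KM). Glo detection reagent stopped reaction; luminescence normalized to sulphaphenazole (57uM) full inhibition.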
For orientation: Quantitative high-throughput screening tests each substance at several concentrations.

Assay [9] has as its target Cytochrome P450 3A4 (Homo sapiens) (UniProt P08684). The experiment in a line: qHTS Assay for Inhibitors and Substrates of Cytochrome P450 3A4 (AID 884; active = well fitted inhibition curve with a large enough effect; also: % is scaled to controls: 0 for no effect and ±100 for the full control effect; nearly all actives have a fitted effect of over 50% in size). The note with it: recombinant CYP3A4, Luciferin-PPXE luminescence; series mostly up to 57.1 µM. Summed up:
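20 nM human CYP3A4 with 25 uM Luciferin-PPXE (at KM) in 200 mM KPO4, preincubated 10 min with compound; NADPH regeneration started a 60 min RT reaction. Luciferin detected by luminescence, normalized to 57 uM ketoconazole as full inhibition.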

A short description of assay [10]: Stat Signaling Pathway (AID 446).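 Also: ME-180 cervical cancer cells given 40 pM IL-6 alongside compound; SIE-controlled beta-lactamase reporter measured as 460/530 nm FRET emission ratio; % is scaled to controls: 0 for no effect and ±100 for the full control effect.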 To be noted: ME-180 (cervical carcinoma) SIE beta-lactamase reporter, IL-6 stimulated, 5 h; at 7.69 µM (top of the series) unless noted. Summed up:
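ME-180 cells carrying a SIE-driven beta-lactamase reporter are stimulated with 40 pM IL-6 for 5 h at 37C in the presence of compound. The 460/530 nm FRET substrate ratio is read after 2.5 h at RT. Data are normalised to 300 pM IL-6 and to 125 nM JAK inhibitor controls.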

In assay [11] the target is Cytochrome P450 2D6 (Homo sapiens) (UniProt P10635). Kind of assay: qHTS Assay for Inhibitors and Substrates of Cytochrome P450 2D6 (AID 891; active = well fitted inhibition curve with a large enough effect; also: nearly all actives have a fitted effect of over 60% in size; also: potency is read from the fitted curve at half-maximal effect). The note with it: recombinant CYP2D6, luciferin-ME EGE luminescence; series mostly up to 11.4 µM. Summed up:
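Human CYP2D6 (5 nM) with 30 uM Luciferin-ME EGE (at Km) in 100 mM KPO4, compound preincubated 10 min, then NADPH regeneration system for 60 min at room temperature. Luciferin read by luminescence; normalized to 1.43 uM quinidine.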

Assay [12] addresses Cytochrome P450 2C19 (Homo sapiens) (UniProt P33261). Kind of assay: qHTS Assay for Inhibitors and Substrates of Cytochrome P450 2C19 (AID 899; active = well fitted inhibition curve with a large enough effect; also: % is scaled to controls: 0 for no effect and ±100 for the full control effect; nearly all actives have a fitted effect of over 60% in size). To be noted: recombinant CYP2C19, luciferin-H EGE luminescence; series mostly up to 11.4 µM. Summed up: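 In 50mM KPO4, the reaction held 5nM enzyme and KM-level (10uM) Luciferin-H EGE; it ran 60 min at 37C after NADPH regeneration and a 10 min compound preincubation. Luminescence values were scaled to 57uM ketoconazole as complete inhibition.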

The source of these data is PubChem BioAssay (NCATS).

Values without a mark were called inactive. Results filed as inconclusive are left out. Calls of active or inactive are those of the source. Unless noted, calls follow the shape of the dose curve; as a rule, active = well fitted curve in either direction with a large enough effect (not every such curve was filed as active); inconclusive = small, poorly fitted or top-dose-only effect, or another doubt; inactive = flat fitted curve, though single readings scatter.

3',5'-cyclic-AMP phosphodiesterase 4B (Homo sapiens), sequence (Q07343 whole entry, looked up): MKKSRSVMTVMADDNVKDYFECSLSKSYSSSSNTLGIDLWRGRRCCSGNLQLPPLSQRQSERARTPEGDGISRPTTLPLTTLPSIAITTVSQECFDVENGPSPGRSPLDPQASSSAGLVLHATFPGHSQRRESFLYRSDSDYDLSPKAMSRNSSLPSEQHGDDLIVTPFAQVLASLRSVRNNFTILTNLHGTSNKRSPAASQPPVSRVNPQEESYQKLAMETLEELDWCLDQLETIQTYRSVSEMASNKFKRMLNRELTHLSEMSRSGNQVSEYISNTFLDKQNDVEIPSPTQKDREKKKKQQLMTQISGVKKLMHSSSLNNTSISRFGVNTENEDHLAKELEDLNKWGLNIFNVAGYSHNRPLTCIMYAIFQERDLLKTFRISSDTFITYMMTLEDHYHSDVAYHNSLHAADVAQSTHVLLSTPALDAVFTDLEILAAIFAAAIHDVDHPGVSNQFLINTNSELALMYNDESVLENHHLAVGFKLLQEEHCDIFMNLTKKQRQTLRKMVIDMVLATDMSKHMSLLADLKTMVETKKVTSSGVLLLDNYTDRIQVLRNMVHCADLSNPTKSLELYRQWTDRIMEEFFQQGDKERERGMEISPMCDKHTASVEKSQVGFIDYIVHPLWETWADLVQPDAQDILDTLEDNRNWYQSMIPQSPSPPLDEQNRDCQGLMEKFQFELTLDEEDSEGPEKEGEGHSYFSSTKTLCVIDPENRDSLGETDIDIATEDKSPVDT
Cytochrome P450 2C9 (Homo sapiens), sequence (P11712 whole entry, looked up): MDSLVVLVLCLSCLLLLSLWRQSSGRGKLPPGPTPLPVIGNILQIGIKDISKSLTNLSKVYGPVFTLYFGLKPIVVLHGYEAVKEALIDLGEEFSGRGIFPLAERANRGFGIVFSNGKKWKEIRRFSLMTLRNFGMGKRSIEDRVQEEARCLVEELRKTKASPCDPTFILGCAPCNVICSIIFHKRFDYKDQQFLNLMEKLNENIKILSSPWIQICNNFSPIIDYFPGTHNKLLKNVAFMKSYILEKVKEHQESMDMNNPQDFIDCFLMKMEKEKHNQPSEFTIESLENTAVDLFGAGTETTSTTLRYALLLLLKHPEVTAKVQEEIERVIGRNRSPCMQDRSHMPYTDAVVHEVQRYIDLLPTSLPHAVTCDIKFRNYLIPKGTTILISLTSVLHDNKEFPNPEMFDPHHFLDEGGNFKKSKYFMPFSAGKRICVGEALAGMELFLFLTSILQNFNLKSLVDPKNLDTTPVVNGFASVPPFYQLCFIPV
Lysosomal acid glucosylceramidase (Homo sapiens), sequence (P04062 whole entry, looked up): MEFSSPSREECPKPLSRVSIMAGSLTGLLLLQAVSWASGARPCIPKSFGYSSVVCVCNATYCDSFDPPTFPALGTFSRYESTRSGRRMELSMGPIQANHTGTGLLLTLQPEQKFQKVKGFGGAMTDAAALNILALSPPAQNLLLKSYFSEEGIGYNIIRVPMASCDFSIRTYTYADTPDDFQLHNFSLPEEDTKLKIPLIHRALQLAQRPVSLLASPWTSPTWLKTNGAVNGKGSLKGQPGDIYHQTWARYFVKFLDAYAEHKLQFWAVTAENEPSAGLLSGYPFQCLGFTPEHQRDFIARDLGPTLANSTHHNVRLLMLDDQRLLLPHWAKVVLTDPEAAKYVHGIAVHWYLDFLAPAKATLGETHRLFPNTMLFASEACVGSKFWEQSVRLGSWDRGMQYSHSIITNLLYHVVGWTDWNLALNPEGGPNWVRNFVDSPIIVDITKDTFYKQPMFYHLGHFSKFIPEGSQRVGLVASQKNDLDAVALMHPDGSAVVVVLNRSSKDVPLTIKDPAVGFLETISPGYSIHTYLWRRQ
Cytochrome P450 3A4 (Homo sapiens), sequence (P08684 whole entry, looked up): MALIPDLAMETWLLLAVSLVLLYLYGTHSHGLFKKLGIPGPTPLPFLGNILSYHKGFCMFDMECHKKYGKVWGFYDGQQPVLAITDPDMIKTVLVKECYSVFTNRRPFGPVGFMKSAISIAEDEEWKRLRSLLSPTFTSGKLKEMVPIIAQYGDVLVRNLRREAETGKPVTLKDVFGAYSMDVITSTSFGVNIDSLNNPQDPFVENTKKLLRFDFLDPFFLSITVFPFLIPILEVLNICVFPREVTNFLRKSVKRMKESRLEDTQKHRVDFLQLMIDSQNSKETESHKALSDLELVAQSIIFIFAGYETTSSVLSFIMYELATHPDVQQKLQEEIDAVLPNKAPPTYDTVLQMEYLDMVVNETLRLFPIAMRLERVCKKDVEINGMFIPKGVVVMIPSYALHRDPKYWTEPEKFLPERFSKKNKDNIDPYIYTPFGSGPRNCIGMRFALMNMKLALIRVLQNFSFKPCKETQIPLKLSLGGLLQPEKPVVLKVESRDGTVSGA
Cytochrome P450 2D6 (Homo sapiens), sequence (P10635 whole entry, looked up): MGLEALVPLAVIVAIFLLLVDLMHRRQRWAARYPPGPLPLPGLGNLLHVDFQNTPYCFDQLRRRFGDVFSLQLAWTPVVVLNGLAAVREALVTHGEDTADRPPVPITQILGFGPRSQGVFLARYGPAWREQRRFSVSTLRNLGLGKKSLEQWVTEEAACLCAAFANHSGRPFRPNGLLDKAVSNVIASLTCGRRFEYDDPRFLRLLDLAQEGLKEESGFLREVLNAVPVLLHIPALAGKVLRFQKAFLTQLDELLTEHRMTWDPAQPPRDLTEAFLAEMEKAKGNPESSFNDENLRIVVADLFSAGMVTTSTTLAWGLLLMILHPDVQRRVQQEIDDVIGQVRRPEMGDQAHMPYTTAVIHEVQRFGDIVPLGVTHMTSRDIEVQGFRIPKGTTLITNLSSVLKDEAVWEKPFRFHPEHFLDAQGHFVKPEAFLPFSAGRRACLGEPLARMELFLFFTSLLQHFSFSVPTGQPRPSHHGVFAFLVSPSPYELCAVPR
Cytochrome P450 2C19 (Homo sapiens), sequence (P33261 whole entry, looked up): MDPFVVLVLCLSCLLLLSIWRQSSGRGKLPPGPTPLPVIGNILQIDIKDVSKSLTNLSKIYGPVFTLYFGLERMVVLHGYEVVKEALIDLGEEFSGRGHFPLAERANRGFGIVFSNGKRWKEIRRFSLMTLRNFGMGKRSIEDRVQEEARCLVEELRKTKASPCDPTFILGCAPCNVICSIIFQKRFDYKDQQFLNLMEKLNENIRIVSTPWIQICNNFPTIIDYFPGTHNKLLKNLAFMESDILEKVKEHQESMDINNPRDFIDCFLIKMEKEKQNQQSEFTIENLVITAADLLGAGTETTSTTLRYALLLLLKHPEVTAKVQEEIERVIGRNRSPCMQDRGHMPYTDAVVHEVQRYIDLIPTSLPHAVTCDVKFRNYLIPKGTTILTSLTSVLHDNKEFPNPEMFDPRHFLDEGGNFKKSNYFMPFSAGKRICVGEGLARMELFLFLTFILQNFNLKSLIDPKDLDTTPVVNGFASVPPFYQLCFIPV

Regarding `C[C@H]1CCCC=CC2C[C@H](OC(=O)CN(C)C)C[C@@H]2[C@@H](O)/C=C\C(=O)O1` (stereo partly specified), the results for the Potency in assay [1], in assay [4] and in assay [5] were above 11.4 µM, above 46 µM and above 9.22 µM, respectively. Further, the activity change, negative = inhibition is -7.78% in assay [2], 29.7% in assay [3] and 229% [at 11.4 µM] in [9]. Also, the Potency entry in [6], in assay [7] and in [8] was “inactive” each time.
Regarding `CNc1ncnc(Sc2nc(N)nc3nc[nH]c23)c1[N+](=O)[O-]`, the results for the Potency in assay [1], in assay [4] and in assay [5] were above 11.4 µM, above 46 µM and above 9.22 µM, respectively. The activity change, negative = inhibition in assay [2] is -9.31%. Besides, the activity, negative = inhibition in assay [10] is 21.1%. Further, the Potency result in [6] and in assay [7] was “inactive” in each case.
With `O=C(O)CSCC(=O)c1ccccc1`, the figures for the Potency in [1], in assay [4] and in [5] were above 11.4 µM, above 46 µM and above 9.22 µM, respectively. In addition, the activity change, negative = inhibition in assay [2] was 3.6%; in assay [3] it was 11.1%; in [9] it was -4.13% [at 11.4 µM]. The Potency result in assay [6], in assay [7], in assay [8], in assay [11] and in assay [12] was “inactive” in each case.
In the case of `C[C@@H]1CC[C@H]2[C@H](C)[C@H]3[C@H](C[C@H]4[C@@H]5CC=C6C[C@@H](O)CC[C@@]6(C)[C@@H]5C[C@@H](O)[C@]34C)N2C1`, the figures for the Potency in [1], in assay [4] and in assay [5] were above 11.4 µM, above 46 µM and above 9.22 µM, respectively. Moreover, the activity change, negative = inhibition in assay [2] was -4.34%. For the same compound, the activity, negative = inhibition in assay [10] is -3.84%. The Potency result in [6] and in assay [7] was “inactive” in each case.
In the case of `CC(=O)NC1=C(OS(=O)(=O)c2ccc(C)cc2)CN(C)C1=O`, the values for the Potency in assay [1], in [4] and in [5] were above 11.4 µM, above 46 µM and above 9.22 µM, respectively. The activity change, negative = inhibition in assay [2] is 24.1%. The activity, negative = inhibition in assay [10] was -10.5%. The Potency entry in assay [6] and in assay [7] was “inactive” throughout.
Regarding `O=[N+]([O-])c1ccc2c(N=Nc3ccc4ccccc4c3O)c(O)cc(S(=O)(=O)O)c2c1`, the Potency in assay [1] is above 11.4 µM; in assay [4], above 46 µM; in [5], above 9.22 µM; in assay [8] it was 3.16 µM (active). Moreover, the activity change, negative = inhibition is -18.5% in assay [2] and -9.87% in assay [3]. In addition, the Potency result in assay [7] is “inactive”.
In the case of `CN1CCC[C@H](C(=O)OCC(=O)[C@]2(O)CC[C@@H]3[C@H]4CCC5=CC(=O)CC[C@@]5(C)[C@H]4[C@@H](O)C[C@]32C)C1`, the Potency was above 11.4 µM in [1], 0.135 µM (active) in [4] and above 9.22 µM in assay [5]. For the same compound, the activity change, negative = inhibition in assay [2] was 11%. The activity, negative = inhibition in assay [10] is -2.61%. The Potency result in assay [6] and in assay [7] was “inactive” in each case.
As to `N=C(N)SC(c1ccccc1)c1ccccc1`, the Potency is above 11.4 µM in assay [1], above 46 µM in assay [4] and above 9.22 µM in assay [5]. Moreover, the activity change, negative = inhibition in assay [2] was 6.69%. Also, the activity, negative = inhibition in assay [10] was 0.795%. For the same compound, the Potency entry in assay [6] and in assay [7] was “inactive” each time.
As to `c1ccc(CSCCc2ccncc2)cc1`, the Potency was above 11.4 µM in assay [1]; above 46 µM in [4]; above 9.22 µM in [5]; 0.316 µM (active) in [8]; 1.26 µM (active) in assay [11]. Besides, the activity change, negative = inhibition in [2] was -1.16%; in assay [3], -10.1%. Besides, the Potency result in [6] and in assay [7] was “inactive” each time.
